The values below come from PubChem BioAssay (NCI).

Test [1] can be described thus: NCI Yeast Anticancer Drug Screen. Data for the rad50 strain (AID 155).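 Also: 0% = growth of vehicle-only cultures of the same strain.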 The conditions noted are these: S. cerevisiae rad50 strain growth inhibition, hits give high values. The gist of the method:
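Readout: growth inhibition relative to vehicle-treated cultures. Compound exposure was carried out in a genetically defined yeast strain deficient in DNA damage repair.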

Test [2] in a line: NCI Yeast Anticancer Drug Screen. Data for the mec2-1 strain (AID 157). The following applies: S. cerevisiae mec2-1 strain, hits give high values. In outline: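 Growth inhibition is read against vehicle-treated controls after compound exposure of the mec2-1 yeast strain, which is defective in DNA damage repair or cell cycle control.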
Test [3] can be described thus: NCI Yeast Anticancer Drug Screen. Data for the sgs1 mgt1 strain (AID 161).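 Also: 0% = growth of cultures given vehicle only.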 The conditions noted are these: S. cerevisiae sgs1 mgt1 strain, hits give high values. In outline: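 Compounds are added to genetically altered yeast, and growth is compared with cultures given vehicle alone to give percent inhibition.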
A short description of test [4]: NCI Yeast Anticancer Drug Screen. Data for the cln2 rad14 strain (AID 165).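 Also: 0% = growth equal to vehicle treated cultures.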 The conditions noted are these: S. cerevisiae cln2 rad14 strain, hits give high values. In outline: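 Growth inhibition, relative to vehicle-treated controls, is the read-out. The test organism is a yeast strain with defined genetic alterations, cln2 rad14.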
The nature of test [5]: NCI Yeast Anticancer Drug Screen. Data for the bub3 strain (AID 167). The conditions noted are these: S. cerevisiae bub3 mutant strain, hits give high values. The gist of the method: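 Readout: yeast growth inhibition, expressed relative to vehicle-only wells. The test organism is a mutant strain from a panel with lesions in DNA repair or checkpoint genes.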
Test [6] can be described thus: NCI Yeast Anticancer Drug Screen. Data for the mlh1 rad18 strain (AID 175). The conditions noted are these: S. cerevisiae mlh1 rad18 strain growth inhibition, hits give high values. The gist of the method: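 Cells of a genetically altered yeast strain, deficient in DNA damage repair, were treated with compound. Their growth was then compared with that of vehicle-treated cultures to give inhibition.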

Where [7] appears, read: at 5.0 µM (retest, dose inferred, filed as 0.5).
Setting [8] is: at 50.0 µM (retest, dose inferred, filed as 5.0).

Each structure is given as a SMILES string. Compounds without any hit were thinned out: in the full panel of roughly 79,000, 15% have a hit. Values without a mark were called inactive. Active and inactive are the calls of the source. Rule as the data show it: active = growth inhibition above about 70%; inactive = the rest. Where a SMILES comes first, the peptide text is derived from it. Bridges are numbered along the chain shown (N, C = ends). [ ]: non-standard residue; d: D form. NMeV = CN[CH](C(=O)O)C(C)C; Sar = CNCC(=O)O

In the case of `S=C(Nc1ccc2cn[nH]c2c1)Nc1ccc2cn[nH]c2c1`, the growth inhibition is 7% in test [1] (setting [7]); 46% in test [1] (setting [8]); 79.1% (active) in test [1] (at 50.0 µM); 16% in test [2] (setting [7]); 0% in test [2] (setting [8]); -12.9% in test [2] (at 50.0 µM). For the same molecule, the growth inhibition in test [3] (setting [7]) was -5%; in test [3] (setting [8]), 5%; in test [3] (at 50.0 µM), 30.9%; in test [4] (setting [7]) it was -25%; in test [4] (setting [8]) it was 2%; in test [4] (at 50.0 µM) it was -1.15%. The growth inhibition is 7% in test [5] (setting [7]); 1% in test [5] (setting [8]); 40% in test [5] (at 50.0 µM); 2% in test [6] (setting [7]); 17% in test [6] (setting [8]); 41.9% in test [6] (at 50.0 µM).
With `CCOC(=O)/C=C(\CC(=O)OCC)C(=O)OCC`, the growth inhibition is -3% in test [1] (setting [7]); 3% in test [1] (setting [8]); 99.5% (active) in test [1] (at 50.0 µM); -1% in test [2] (setting [7]); -8% in test [2] (setting [8]); 99.7% (active) in test [2] (at 50.0 µM). Further, the growth inhibition in test [3] (setting [7]) is -1%; in test [3] (setting [8]) it was 5%; in test [3] (at 50.0 µM) it was 99.2% (active); in test [4] (setting [7]) it was -3%; in test [4] (setting [8]) it was -6%; in test [4] (at 50.0 µM), 13.4%. The growth inhibition was 4% in test [5] (setting [7]); 25% in test [5] (setting [8]); 99.5% (active) in test [5] (at 50.0 µM); -3% in test [6] (setting [7]); -2% in test [6] (setting [8]); 99.3% (active) in test [6] (at 50.0 µM).
On to `CCCCCCCC/C=C\CCCCCCCC(=O)NCC[N+](C)(C)C`, for which the growth inhibition in test [1] (setting [7]) is 48%; in test [1] (setting [8]), 99% (active); in test [1] (at 50.0 µM), 99.2% (active); in test [2] (setting [7]) it was 17%; in test [2] (setting [8]) it was 100% (active); in test [2] (at 50.0 µM), 99.7% (active). For the same molecule, the growth inhibition in test [3] (setting [7]) was 53%; in test [3] (setting [8]), 99% (active); in test [3] (at 50.0 µM) it was 99.7% (active); in test [4] (setting [7]), 10%; in test [4] (setting [8]) it was 99% (active); in test [4] (at 50.0 µM), 97.4% (active). Moreover, the growth inhibition in test [5] (setting [7]) was 83% (active); in test [5] (setting [8]), 100% (active); in test [5] (at 50.0 µM) it was 99.3% (active); in test [6] (setting [7]) it was 10%; in test [6] (setting [8]), 99% (active); in test [6] (at 50.0 µM), 99.5% (active).
Turning to `CC(NNC(=S)N1CCCCCC1)c1cccnn1` (configuration not stated), the growth inhibition in test [1] (setting [7]) is 99% (active); in test [1] (setting [8]), 99% (active); in test [1] (at 50.0 µM), 89% (active); in test [2] (setting [7]), 98% (active); in test [2] (setting [8]), 99% (active); in test [2] (at 50.0 µM), 93% (active). Also, the growth inhibition in test [3] (setting [7]) is 97% (active); in test [3] (setting [8]), 99% (active); in test [3] (at 50.0 µM) it was 89.2% (active); in test [4] (setting [7]) it was 98% (active); in test [4] (setting [8]), 99% (active); in test [4] (at 50.0 µM), 90.5% (active). The growth inhibition is 98% (active) in test [5] (setting [7]); 99% (active) in test [5] (setting [8]); 91.6% (active) in test [5] (at 50.0 µM); 99% (active) in test [6] (setting [7]); 99% (active) in test [6] (setting [8]); 85% (active) in test [6] (at 50.0 µM).
For `CC(C)C1NC(=O)C(N)C(C)OC(=O)C(C(C)C)N(C)C(=O)CN(C)C(=O)C2CCCN2C1=O` (configuration not stated) (tested in a mixture with another compound) (H-TVP[Sar][NMeV]; ester 1-C; configuration not given here), the growth inhibition is 21% in test [1] (setting [7]); 94% (active) in test [1] (setting [8]); 89.1% (active) in test [1] (at 50.0 µM); 10% in test [2] (setting [7]); 97% (active) in test [2] (setting [8]); 92.2% (active) in test [2] (at 50.0 µM). The growth inhibition in test [3] (setting [7]) was 18%; in test [3] (setting [8]), 91% (active); in test [3] (at 50.0 µM) it was 90.3% (active); in test [4] (setting [7]), 39%; in test [4] (setting [8]), 95% (active); in test [4] (at 50.0 µM) it was 87.5% (active). Besides, the growth inhibition is 16% in test [5] (setting [7]); 96% (active) in test [5] (setting [8]); 90.8% (active) in test [5] (at 50.0 µM); 11% in test [6] (setting [7]); 95% (active) in test [6] (setting [8]); 90.2% (active) in test [6] (at 50.0 µM).
Turning to `NC(=O)Nc1cc(=O)[nH]c(=S)[nH]1`, the growth inhibition in test [1] (setting [7]) is -2%; in test [1] (setting [8]), -2%; in test [1] (at 50.0 µM), 6.9%; in test [2] (setting [7]) it was 4%; in test [2] (setting [8]), -1%; in test [2] (at 50.0 µM), 8.65%. In addition, the growth inhibition in test [3] (setting [7]) was 0%; in test [3] (setting [8]), 0%; in test [3] (at 50.0 µM), -9.9%; in test [4] (setting [7]), -1%; in test [4] (setting [8]), -5%; in test [4] (at 50.0 µM), 5.05%. Besides, the growth inhibition is -1% in test [5] (setting [7]); -4% in test [5] (setting [8]); 42.4% in test [5] (at 50.0 µM); -3% in test [6] (setting [7]); -2% in test [6] (setting [8]); -23.1% in test [6] (at 50.0 µM).
For the molecule `COc1ccc(Cc2nncc3ccccc23)cc1OC`, the growth inhibition in test [1] (setting [7]) was -4%; in test [1] (setting [8]) it was 84% (active); in test [1] (at 50.0 µM), 91.2% (active); in test [2] (setting [7]) it was 1%; in test [2] (setting [8]), 83% (active); in test [2] (at 50.0 µM), 96.5% (active). The growth inhibition is -3% in test [3] (setting [7]); 92% (active) in test [3] (setting [8]); 95.3% (active) in test [3] (at 50.0 µM); 1% in test [4] (setting [7]); 83% (active) in test [4] (setting [8]); 72.2% (active) in test [4] (at 50.0 µM). Besides, the growth inhibition is 1% in test [5] (setting [7]); 90% (active) in test [5] (setting [8]); 96% (active) in test [5] (at 50.0 µM); -4% in test [6] (setting [7]); 93% (active) in test [6] (setting [8]); 95.7% (active) in test [6] (at 50.0 µM).
With `S=C(NCCc1ccccc1)N/N=C/c1ccc(Cl)cc1`, the growth inhibition is 52% in test [1] (setting [7]); 57% in test [1] (setting [8]); 85.7% (active) in test [1] (at 50.0 µM); 36% in test [2] (setting [7]); 54% in test [2] (setting [8]); 74.3% (active) in test [2] (at 50.0 µM). Besides, the growth inhibition in test [3] (setting [7]) was 54%; in test [3] (setting [8]), 61%; in test [3] (at 50.0 µM) it was 83.5% (active); in test [4] (setting [7]), 34%; in test [4] (setting [8]) it was 45%; in test [4] (at 50.0 µM) it was 83% (active). For the same molecule, the growth inhibition is 52% in test [5] (setting [7]); 65% in test [5] (setting [8]); 85.6% (active) in test [5] (at 50.0 µM); 61% in test [6] (setting [7]); 67% in test [6] (setting [8]); 80.9% (active) in test [6] (at 50.0 µM).
As to `COc1ccc(C(=O)C(C(c2ccccc2)N2CCc3ccccc3C2)N2CCc3ccccc3C2)cc1` (configuration not stated), the growth inhibition was 3% in test [1] (setting [7]); 22% in test [1] (setting [8]); 27.4% in test [1] (at 50.0 µM); -2% in test [2] (setting [7]); 2% in test [2] (setting [8]); 15.2% in test [2] (at 50.0 µM). Further, the growth inhibition in test [3] (setting [7]) was 0%; in test [3] (setting [8]) it was -6%; in test [3] (at 50.0 µM), 12.2%; in test [4] (setting [7]), 2%; in test [4] (setting [8]) it was -27%; in test [4] (at 50.0 µM) it was 26.9%. Also, the growth inhibition was -3% in test [5] (setting [7]); 4% in test [5] (setting [8]); 78.3% (active) in test [5] (at 50.0 µM); -1% in test [6] (setting [7]); 6% in test [6] (setting [8]); 27.6% in test [6] (at 50.0 µM).
